The source of these data is PubChem BioAssay (NCATS).

Results filed as inconclusive are left out. Unmarked numbers belong to inactive results. Active and inactive are the calls of the source. The call rests on the fitted dose curve; in most records, active means well fitted curve in the direction sought with a large enough effect; inconclusive means small, poorly fitted or top-dose-only effect, or another doubt; inactive means no such curve, though single readings can be large; an effect the other way counts as inactive or inconclusive.

The test system of one assay is TAB113. Nature of the assay: qHTS profiling for inhibitors of Plasmodium falciparum proliferation (AID 504749). Further: nearly all actives have a fitted effect of over 60% in size. Further: potency means the concentration at half of the fitted maximal effect. Particulars: P. falciparum in erythrocytes, SYBR Green DNA, 72 h; series mostly up to 28.7 µM. In outline: (§1)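 Each compound contacts P. falciparum-infected red blood cells for 72 h at 37 C; lysis buffer (Tris, EDTA, saponin, Triton X, SYBR Green I) is added and fluorescence measured next morning; values normalized to controls.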

In a further assay the test system is TAB165. Described as above. As to conditions: P. falciparum in erythrocytes, SYBR Green DNA, 72 h; series mostly up to 28.7 µM. In outline: as §1
The next assay concerns W2. The description is as above. As to conditions: P. falciparum in erythrocytes, SYBR Green DNA, 72 h; series mostly up to 28.7 µM. In outline:
as §1

For a further assay, the system named is KB-3-1. Nature of the assay: Cytotoxic Profiling of Annotated Libraries Using Quantitative High-Throughput Screening (AID 1296008). Further: on the % scale 0 is the no-effect control and ±100 the full control effect; nearly all actives have a fitted effect of over 60% in size. As to conditions: Five cell lines viability, CellTiter-Glo ATP luminescence, 48-72 h; max response: active compounds read low. In outline:
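Cells exposed to compounds for 48 or 72 hr at 37 degrees Celsius. Viability read as ATP-coupled luminescence with CellTiter-Glo after 10 min at room temperature.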
A general note: In ATP-based viability assays light output follows the ATP content of the culture.

The subject of a further assay is HEK293T. Put plainly: qHTS assay to identify novel small-molecules to repurpose for Merkel cell carcinoma treatment (AID 1296009). Further: nearly all actives have a fitted effect of over 60% in size. Particulars: MCC and control cell lines, CellTiter-Glo viability, 72 h; at 44.8 µM (top of the series) unless noted. In a few lines: (§2)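 Dose-response viability screen; 72 hr exposure at 37 degree celsius; CellTiter-Glo added, 10 min room temperature, luminescence read; RLUs scaled between no-cell and DMSO wells.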

The next assay has as its system MCC-13. The description is as above. As to conditions: MCC and control cell lines, CellTiter-Glo viability, 72 h; series mostly up to 46 µM. In outline: as §2
A further assay has as its system MCC-26. The description is as above. As to conditions: MCC and control cell lines, CellTiter-Glo viability, 72 h; series mostly up to 46 µM. In outline: as §2
For a further assay, the system named is MKL-1. Described as above. As to conditions: MCC and control cell lines, CellTiter-Glo viability, 72 h; series mostly up to 46 µM. In outline:
as §2

For the next assay, the system named is MKL-2. The description is as above. Particulars: MCC and control cell lines, CellTiter-Glo viability, 72 h; series mostly up to 46 µM. In outline:
as §2

The subject of the next assay is NIH3T3. Described as above. As to conditions: MCC and control cell lines, CellTiter-Glo viability, 72 h; at 44.8 µM (top of the series) unless noted. In outline: as §2
The test system of a further assay is UISO. Described as above. Particulars: MCC and control cell lines, CellTiter-Glo viability, 72 h; series mostly up to 46 µM. In outline: as §2
A further assay has as its system WaGa. Described as above. As to conditions: MCC and control cell lines, CellTiter-Glo viability, 72 h; series mostly up to 46 µM. In a few lines: as §2
The test system of a further assay is C33A. Put plainly: Primary qHTS to identify gynecologic anti-cancer compounds using libraries of approved drugs and bioactive compounds (AID 1345084). Further: on the % scale 0 is the no-effect control and ±100 the full control effect; nearly all actives have a fitted effect of over 55% in size. Particulars: Gynecologic cancer cell panel viability, ATPlite luminescence, 48 h; series mostly up to 57.5 µM. In a few lines:
(§3)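 Five-point cytotoxicity, 48 h drug exposure at 37 C, 5% CO2, on cells seeded 16 h beforehand. ATP content read by ATPlite luminescence.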
A general note: qHTS replaces the single test concentration by a dilution series.

A further assay relates to CAOV3. The description is as above. As to conditions: Gynecologic cancer cell panel viability, ATPlite luminescence, 48 h; series mostly up to 57.5 µM. In outline:
as §3

The next assay deals with CASKI. The description is as above. Particulars: Gynecologic cancer cell panel viability, ATPlite luminescence, 48 h; series mostly up to 57.5 µM. In a few lines: as §3
For the next assay, the system named is HACAT. Nature of the assay: qHTS assay to identify novel small-molecules to repurpose for Merkel cell carcinoma treatment (AID 1296009). Further: nearly all actives have a fitted effect of over 60% in size. As to conditions: MCC and control cell lines, CellTiter-Glo viability, 72 h; at 44.8 µM (top of the series) unless noted. In outline:
as §2

Take `C1CCc2nnnn2CC1`: the Potency result with TAB113, in the assay with TAB165 and in the assay on W2 was “inactive” throughout. For the same compound, in the assay on KB-3-1, the max response is 18.9%.
As for `CC[C@@H](CO)NCCN[C@@H](CC)CO`, the compound was called inactive with HEK293T and in the assay on NIH3T3. Further, the Potency entry with MCC-13, in the assay with MCC-26, with MKL-1, in the assay with MKL-2, with UISO and in the assay on WaGa was “inactive” throughout. For the same compound, the Potency entry in the assay on C33A, in the assay on CAOV3 and in the assay on CASKI was “inactive” throughout.
On to `N[C@@H](Cc1cnc[nH]1)C(=O)O`, for which the Potency entry in the assay on TAB113, with TAB165 and in the assay with W2 was “inactive” throughout. Moreover, the max response in the assay with KB-3-1 is 2.19%.
On to `CO/N=C1\CN(c2nc3c(cc2F)c(=O)c(C(=O)O)cn3C2CC2)CC1CN` (stereo not drawn), for which the Potency with W2 is 5.36 µM (active). The outcome in the assay on HACAT was inactive. In addition, the Potency entry in the assay with MCC-13, with MCC-26, with MKL-1, in the assay on MKL-2, in the assay on UISO and in the assay with WaGa was “inactive” each time. Besides, the Potency result in the assay on CAOV3 and in the assay with CASKI was “inactive” in each case.
Regarding `CC(=O)CC(c1ccc([N+](=O)[O-])cc1)c1c(O)c2ccccc2oc1=O` (stereo not drawn), the call in the assay on HACAT was inactive. Moreover, the Potency entry in the assay with MCC-13, in the assay on MCC-26, in the assay with MKL-1, in the assay with MKL-2, in the assay on UISO and in the assay with WaGa was “inactive” in each case. Besides, the Potency entry in the assay with C33A and with CASKI was “inactive” in each case.
For the compound `CC(=O)OCC(=O)NCCCOc1cccc(CN2CCCCC2)c1`, the Potency result with TAB113, in the assay on TAB165, in the assay on W2, in the assay with MCC-13, in the assay with MCC-26 and with MKL-1 was “inactive” throughout. The Potency entry with MKL-2, in the assay on UISO, in the assay on WaGa, in the assay with C33A, in the assay on CAOV3 and in the assay on CASKI was “inactive” each time. Moreover, in the assay with HEK293T, the outcome was inactive.
For `NCCC(O)(P(=O)(O)O)P(=O)(O)O`, the Potency entry with TAB113, in the assay with TAB165, in the assay on W2, in the assay with MCC-13, in the assay with MCC-26 and in the assay with MKL-1 was “inactive” throughout. For the same compound, the Potency entry in the assay on MKL-2, in the assay on UISO, with WaGa, with C33A, with CAOV3 and in the assay on CASKI was “inactive” each time. Also, the result in the assay with HACAT was inactive.
For the compound `CCCCC1=NC2(CCCC2)C(=O)N1Cc1ccc(-c2ccccc2-c2nn[nH]n2)cc1`, the Potency entry in the assay on TAB113, in the assay with MCC-13, in the assay with MCC-26, in the assay on MKL-1, with MKL-2 and with UISO was “inactive” throughout. Further, the Potency entry with WaGa, in the assay with C33A, with CAOV3 and with CASKI was “inactive” throughout. Besides, the call with HACAT and in the assay on HEK293T was inactive.
On to `CCOC(=O)/C=C(C)/C=C/C=C(C)/C=C/c1c(C)cc(OC)c(C)c1C`, for which, in the assay on TAB113, the Potency is 3.55 µM (active). The result with HACAT was inactive. The Potency entry in the assay on MCC-13, in the assay on MCC-26, in the assay with C33A, with CAOV3 and in the assay on CASKI was “inactive” throughout.
`COc1ccc(OC)c(C(O)CNC(=O)CN)c1` (stereo not drawn): in the assay with HACAT, the compound was classed as inactive. Moreover, the Potency entry in the assay with MCC-13, with MCC-26, in the assay with MKL-1, with MKL-2, with UISO and in the assay with WaGa was “inactive” in each case. The Potency entry with C33A, in the assay on CAOV3 and with CASKI was “inactive” each time.
With `NCCCC[C@H](N[C@@H](CCc1ccccc1)C(=O)O)C(=O)N1CCC[C@H]1C(=O)O`, the Potency result in the assay on TAB113, with TAB165, with W2, in the assay with MCC-13, with MCC-26 and with MKL-1 was “inactive” each time. For the same compound, the Potency entry with MKL-2, in the assay on UISO, in the assay with WaGa, in the assay on C33A, in the assay with CAOV3 and in the assay with CASKI was “inactive” each time. In addition, the outcome in the assay on HEK293T was inactive.
On to `COC(=O)[C@H]1[C@H]2C[C@H]3c4[nH]c5ccccc5c4CCN3C[C@H]2CC[C@@H]1O`, for which the Potency entry in the assay on W2 is “inactive”. In the assay on KB-3-1, the max response was -10.9%.
For `CC(=O)Oc1ccc(C(=C2CCCCC2)c2ccc(OC(C)=O)cc2)cc1`, the Potency entry in the assay on TAB113, in the assay on TAB165, in the assay on W2, with MCC-13, in the assay with MCC-26 and in the assay with MKL-1 was “inactive” throughout. Also, the Potency entry with MKL-2, with UISO, with WaGa, with C33A, in the assay with CAOV3 and in the assay with CASKI was “inactive” throughout. Further, the outcome in the assay on HACAT was inactive.
As to `CC(C)(CO)[C@@H](O)C(=O)NCCCO`, the Potency result in the assay on TAB113, in the assay on TAB165, in the assay on W2, in the assay with MCC-13, in the assay with MCC-26 and with MKL-1 was “inactive” in each case. The Potency result in the assay with MKL-2, in the assay on UISO, in the assay with WaGa, with C33A, in the assay with CAOV3 and in the assay with CASKI was “inactive” in each case. Besides, in the assay with NIH3T3, the call was inactive.
Consider `NCCc1ccn[nH]1`, for which the Potency result in the assay on TAB113, with TAB165, in the assay with W2, in the assay with MCC-13, in the assay on MKL-1 and in the assay on MKL-2 was “inactive” in each case. Moreover, the Potency entry in the assay on UISO, in the assay with WaGa, in the assay on C33A, with CAOV3 and with CASKI was “inactive” each time. The compound was called inactive in the assay with HACAT.
As to `CC(Cc1cccc(C(F)(F)F)c1)NCCOC(=O)c1ccccc1` (stereo not drawn), the Potency result in the assay on TAB113, with TAB165, in the assay with MCC-13, with MCC-26, in the assay on MKL-1 and with MKL-2 was “inactive” in each case. In addition, the Potency result with UISO, with WaGa, in the assay with C33A, in the assay with CAOV3 and in the assay on CASKI was “inactive” each time. Moreover, the result in the assay on NIH3T3 was inactive.
With `C[N+]1(CCCCC[N+]2(C)CCCC2)CCCC1`, the Potency entry in the assay with TAB113, with TAB165 and in the assay with W2 was “inactive” throughout. In the assay on KB-3-1, the max response is 15%.
On to `Nc1cc(Cl)c(NC2=NCCN2)c(Cl)c1`, for which the Potency entry in the assay on TAB113, with TAB165 and with W2 was “inactive” in each case. Moreover, the max response with KB-3-1 was -1.36%.
Consider `NC(=O)CC[C@@H]1NC(=O)[C@H](Cc2ccccc2)NC(=O)[C@H](Cc2ccc(O)cc2)NC(=O)CCSSC[C@@H](C(=O)N2CCC[C@H]2C(=O)N[C@@H](CCCN=C(N)N)C(=O)NCC(N)=O)NC(=O)[C@H](CC(N)=O)NC1=O`, for which the Potency result in the assay on MCC-13, in the assay with MCC-26, with MKL-1, in the assay with MKL-2, in the assay on UISO and with WaGa was “inactive” each time. The Potency result with C33A, in the assay with CAOV3 and with CASKI was “inactive” in each case. For the same compound, the compound was classed as inactive in the assay on NIH3T3.
As to `NC(=O)c1cc[n+](CC2=C(C(=O)[O-])N3C(=O)[C@@H](NC(=O)Cc4cccs4)[C@H]3SC2)cc1`, the call with NIH3T3 was inactive.
Same read-out and setting: then `CCOC(=O)n1ccn(C)c1=S`, with “inactive”.
